The text below walks through data of ChEMBL document CHEMBL3988442, “University of Dundee, Small-Polar-MMV Screening Library” (2021).

This experiment concerns Trypanosoma brucei. Briefly: Trypanosoma brucei 72 hour study. Also noted: scale not given: in the data most compounds retested in dose-response had high values. The experiment is classed as functional, organism-based.

Among all 66,000 compounds or so, about 960 (1.5%) showed an effect of 50% or more. The entries come from a sample that favours strong results as a whole.

In the case of `CC(C)n1ccnc1C1CCCN(c2ccnc3ccccc23)C1` (configuration not stated), the “Percent Effect” value (30 µM, 30.03 µM) is reported as 44.45%.

Turning to `Cc1ccsc1C(=O)N1CCC2(CC(N(C)c3ccncn3)C2)C1` (configuration not stated), for the setting “30.3 µM, […]”, the “Percent Effect” value is recorded as -9.037%.

In the case of `O=C(Nc1ccc(F)cc1)N1C[C@H]2C[C@H](C(=O)N3CCCC3)[C@@H](C1)O2`, the “Percent Effect” value (30.3 µM, […]) was -4.677%.

`Cc1nc(-n2nc(-c3cccs3)cc2N)[nH]c(=O)c1C`: the “Percent Effect” value (30 µM, 30.03 µM) amounted to 6.214%.

With `CCc1c(C)nc(-n2nc(-c3cccs3)cc2N)[nH]c1=O`, the “Percent Effect” value (30 µM, 30.03 µM) is 63.75%.

Turning to `Cc1cc(=O)[nH]c(-n2nc(-c3cccs3)cc2N)n1`, the “Percent Effect” value (30 µM, 30.03 µM) is listed as -18.7%.

With `Nc1c(N2CCOCC2)ncnc1N1CCOCC1`, the “Percent Effect” value (30.3 µM, […]) is on record as -8.78% and the “Percent Effect” value (10 mM, 10 mM as filed; unlikely as a test dose) is -35.44%.

As to `CCN1CC2(CC1=O)CN(Cc1ccco1)CCN(C(=O)C(C)C)C2.O=C(O)C(F)(F)F` (configuration not stated), under “30 µM, 30.03 µM”, the “Percent Effect” value came out at 0.2286%.

Turning to `Cc1ccc(CN(CCCn2ccnc2)Cc2c(F)cccc2F)s1.O=C(O)CC(O)(CC(=O)O)C(=O)O`, the “Percent Effect” value (30.3 µM, […]) is reported as -13.01%.

Regarding `CN(Cc1ccncc1)Cc1cnn(-c2ccc(F)cc2)c1`, under “30 µM, 30.03 µM”, the “Percent Effect” value is listed as -38.94%.

Consider `O=C(Cc1c(F)cccc1Cl)Nc1cc(N2CCCC2)ncn1`, for which the “Percent Effect” value (30 µM, 30.03 µM) is given as -1.859%.

`O=C(Cc1c(F)cccc1Cl)Nc1cc(N2CCOCC2)ncn1`: the “Percent Effect” value (30 µM, 30.03 µM) is on record as 100.3%.

For the molecule `O=C(Cc1ccccc1Cl)Nc1cc(N2CCCC2)ncn1`, the “Percent Effect” value (30 µM, 30.03 µM) is recorded as -11.61%.

With `O=C(c1ccc(COc2ccccc2Cl)o1)N1N=CCC1(O)C(F)(F)F` (configuration not stated), the “Percent Effect” value (30.3 µM, […]) was found to be 31%.

As to `O=C(c1ccc(COc2ccc(Cl)cc2)o1)N1N=CCC1(O)C(F)(F)F` (configuration not stated), the “Percent Effect” value (30.3 µM, […]) turned out to be 99.58%.

In the case of `COc1ccc(C(=O)N2CCC(Oc3cccc(C)c3)(C(=O)O)CC2)o1`, the “Percent Effect” value (30 µM, 30.03 µM) is recorded as -24.59%.

`Cc1cccc(OCc2ccc(C(=O)N3N=CCC3(O)C(F)(F)F)o2)c1` (configuration not stated): the “Percent Effect” value (30.3 µM, […]) was determined as 67.46%.

In the case of `O=C(Cc1ccc(Cl)cc1)N1CCC(O)(C(F)(F)F)C1` (configuration not stated), the “Percent Effect” value (30.3 µM, […]) was -19.5%.

In the case of `COCc1ccc(C(=O)N2CCC(Oc3ccccc3)(C(=O)O)CC2)o1`, the “Percent Effect” value (30 µM, 30.03 µM) is reported as -16.4%.

For `COc1c(CNCc2ccc(C(=O)N(C)C(C)C)cc2)c(C)nn1C`, the “Percent Effect” value (10 µM) was -22.99%.

On to `COc1ccccc1CNCc1nn(-c2ccccc2)c2c1CCC2`, for which the “Percent Effect” value (30 µM, 30.03 µM) turned out to be 105.2%.

Regarding `Cc1c(CNCc2nn(-c3ccccc3)c3c2CCC3)cc(C#N)n1C`, the “Percent Effect” value (30 µM, 30.03 µM) was -10.92%.

For the molecule `Cc1noc(C)c1CNCc1nn(-c2ccccc2)c2c1CCC2`, the “Percent Effect” value (30 µM, 30.03 µM) is -40.9%.

Turning to `Cc1cncc(C(=O)N2CCO[C@H]3[C@H](OCCN(C)C)CC[C@@H]32)c1.O=C(O)C(F)(F)F.O=C(O)C(F)(F)F`, under “30.3 µM, […]”, the “Percent Effect” value was -21.9%.

`Cc1n[nH]c(C)c1C1COCCN1C(=O)c1cc(F)ccc1F` (configuration not stated): under “30.3 µM, […]”, the “Percent Effect” value was -0.3197%.

Turning to `CNC(=O)CN1CC[C@H]2CN(C(=O)c3cccn3C)C[C@H]2C1.O=C(O)C(F)(F)F`, for the setting “30.3 µM, […]”, the “Percent Effect” value is recorded as -42.42%.

With `N[C@@H]1CCN(Cc2cc(-c3ccccc3OC(F)(F)F)no2)C[C@H]1O`, the “Percent Effect” value (30 µM, 30.03 µM) is listed as -20.57%.

Take `NC1CCCCN(Cc2cc(-c3ccccc3OC(F)(F)F)no2)C1` (configuration not stated): the “Percent Effect” value (30 µM, 30.03 µM) is given as 101.5%.

On to `OC1COCCN(Cc2cc(-c3ccccc3OC(F)(F)F)no2)C1` (configuration not stated), for which the “Percent Effect” value (30 µM, 30.03 µM) is given as -31.26%.

In the case of `O=C(O)C(F)(F)F.O=C(O)C(F)(F)F.c1ccc(OCc2nnc3n2CCN(CC2CC2)C3)nc1`, the “Percent Effect” value (30 µM, 30.03 µM) is reported as 16.25%.

Regarding `CC(C)Oc1ncccc1CNC(=O)N1CCC1`, where the note is “30.3 µM, […]”, the “Percent Effect” value is on record as -18.33%.

Turning to `COc1ccc(C(C)NS(=O)(=O)c2ccc3c(c2)CCC(=O)N3)cc1F` (configuration not stated), the “Percent Effect” value (30 µM, 30.03 µM) is 95.9%.

Turning to `COc1ccc(C)cc1CCNS(=O)(=O)c1ccc2c(c1)CCC(=O)N2`, the “Percent Effect” value (30 µM, 30.03 µM) is -47.2%.

Consider `COc1ccc(C)cc1C(C)NS(=O)(=O)c1ccc2c(c1)CCC(=O)N2` (configuration not stated), for which, under “30 µM, 30.03 µM”, the “Percent Effect” value was -36.95%.

Regarding `CC(CN1CCOCC1)OC(=O)c1ccccc1Cl.Cl` (configuration not stated), the “Percent Effect” value (30 µM, 30.03 µM) is listed as -53.51%.

Regarding `CC(C)N(C)Cc1cnc2n1CCN(Cc1ccc(F)cc1)C2.O=C(O)C(F)(F)F.O=C(O)C(F)(F)F`, the “Percent Effect” value (30.3 µM, […]) is given as 5.253%.

Consider `Cc1c(C(=O)N2CCN(c3ncccn3)CC2)n(C)c2ccc(Cl)cc12`, for which, for the setting “30.3 µM, […]”, the “Percent Effect” value was 36.3%.

In the case of `Cc1c(C(=O)N2CCN(C)CC2)n(C)c2ccc(Cl)cc12`, the “Percent Effect” value (30.3 µM, […]) came to 12.9%.

With `Cc1c(C(=O)N2CCN(c3ccccn3)CC2)n(C)c2ccc(Cl)cc12`, where the note is “30.3 µM, […]”, the “Percent Effect” value turned out to be 79.78%.

In the case of `Cn1ccnc1CN1CCC2(CC1)Cc1ccccc1CNC2=O.O=C(O)C(F)(F)F`, the “Percent Effect” value (30.3 µM, […]) was -47.04%.

Regarding `CCC(=O)NC(Cc1cc(N(C)C)nc(C2CC2)n1)c1ccccc1` (configuration not stated), for the setting “30.3 µM, […]”, the “Percent Effect” value came out at 13.14%.

As to `CN(C)c1cc(CC(NC(=O)C2CC2)c2ccccc2)nc(C2CC2)n1` (configuration not stated), the “Percent Effect” value (30.3 µM, […]) stood at 52.69%.

On to `CC(C)C(=O)NC(Cc1cc(N(C)C)nc(C2CC2)n1)c1ccccc1` (configuration not stated), for which the “Percent Effect” value (30.3 µM, […]) stood at 30.74%.

In the case of `CC(C)(C)CN1CC(COc2ccccc2)Oc2ccncc2S1(=O)=O` (configuration not stated), the “Percent Effect” value (30.3 µM, […]) is reported as -12.26%.

On to `O=C(O)C(F)(F)F.c1coc(CN2CCO[C@H]3[C@@H](OCC4CC4)CC[C@@H]32)c1`, for which the “Percent Effect” value (30.3 µM, […]) is -12.22%.

For `Cc1nc(CN2CCN(C)C(=O)C23CCN(C(C)C)CC3)cs1.O=C(O)C(F)(F)F`, where the note is “30.3 µM, […]”, the “Percent Effect” value was -9.175%.
